{"source": "PubChem BioAssay AID1259343", "about": "(VanderVen Lab, College of Veterinary Medicine, Cornell …, 2017)", "note": "“And” between values parts separate entries of the source, which are not always exact repeats. Identical values can stand only once. Hit rate of the full screen: of about 6,200 compounds, about 2,900 (47%) were called active. Cut-off read from the data, not from the text of the source: active = inhibition above about 50%; inactive = the rest. The set was probably picked from earlier hits. The list shows a part of the results. Some compounds were tested as several samples or in several runs, with calls that do not always agree.", "data": [{"test": "Mycobacterium tuberculosis growth inhibition, primary screen (AID 1259343)", "settings": "inhibition: at 10 µM, stronger effect = higher value; outcome: 10 uM", "values": [{"smiles": "O=C(c1cc(Br)c[nH]1)N1CCC(Nc2ccc(F)cc2)CC1", "inhibition": "1.55% (inactive)"}, {"smiles": "Cn1c2c(c3cc(-c4cccc5c4CCNC5)ccc31)CCCC2=O", "inhibition": "10.9% (inactive)"}, {"smiles": "O=C(c1cc2cc(F)ccc2[nH]1)N1CCCC(CO)(Cc2cccc(Cl)c2)C1", "note": "(centres undefined)", "inhibition": "68.2% (active)"}, {"smiles": "O=C(CCc1nnc(Cc2ccc(-c3ccccc3)cc2)o1)NCc1cccnc1", "inhibition": "inactive"}, {"smiles": "Clc1ccc(-c2csc(-c3cnccn3)n2)s1", "inhibition": "17.5% (inactive)"}, {"smiles": "CCCOC(=O)c1ccc(NCN2C(=O)c3ccccc3C2=O)cc1", "inhibition": "93.9% (active)"}, {"smiles": "O=S(=O)(Nc1cc(Cl)ccc1O)c1cc(Br)ccc1Br", "inhibition": "105% (active)"}, {"smiles": "COCc1nc(N2CCNCC2)c2c3c(sc2n1)CCCC3", "inhibition": "94.1% (active)"}, {"smiles": "O=C(Cc1cc(-c2cc3ccccc3o2)on1)NCc1ccncc1", "inhibition": "75.1% (active)"}, {"smiles": "Cc1ccc(CN(C)Cc2nc(CC3CC3)no2)o1", "inhibition": "inactive"}, {"smiles": "Cc1ccc(C=NNC(=S)NC(C)C)o1", "inhibition": "54.2% (active)"}, {"smiles": "COC(=O)Nc1cccc(C(=O)N2CCC(C)C3CCCCC32)c1", "note": "(centres undefined)", "inhibition": "27.1% (inactive)"}, {"smiles": "CC(C)(CNC(=O)C1Cc2cc(F)ccc2O1)C1CCCCO1", "note": "(centres undefined)", "inhibition": "14.4% (inactive)"}, {"smiles": "O=C1c2ccccc2S(=O)(=O)N1c1ccc(Br)cc1", "inhibition": "-53.1% (inactive)"}, {"smiles": "CCN(CC(=O)Nc1c(Cl)cccc1Cl)C(=O)CCn1c(=O)oc2cc(Cl)ccc21", "inhibition": "-5.97% (inactive)"}, {"smiles": "O=C(Nc1cccc(-c2cccc(F)c2)c1)C1CCN(CC2CCOC2)CC1", "note": "(centres undefined)", "inhibition": "19.5% (inactive)"}, {"smiles": "c1ccc2c(c1)CCC(=NNc1nc3ccccc3s1)C2", "inhibition": "48.5% (inactive)"}, {"smiles": "O=C(c1cc(COc2cncc(Cl)c2)on1)N(CCO)Cc1cccs1", "inhibition": "89.6% (active)"}, {"smiles": "O=C(c1ccc2oc(CCCc3ccccc3)nc2c1)N1CCCCO1", "inhibition": "50.9% (active)"}, {"smiles": "O=C(Cc1cc(-c2cc3ccccc3o2)on1)Nc1cccc(F)c1", "inhibition": "38.6% (inactive)"}, {"smiles": "O=C(NCC1CC1)c1csc(N2CCN(Cc3ccc(Cl)cc3)C2=O)n1", "inhibition": "33.3% (inactive)"}, {"smiles": "CCc1sc(C(=O)OCC(=O)N(C)CC(=O)Nc2ccc(C)cc2)cc1C", "inhibition": "-39.5% (inactive)"}, {"smiles": "CCCc1ccc(C(O)c2ncc(-c3cccc(C)c3)[nH]2)cc1", "note": "(centres undefined)", "inhibition": "19.5% (inactive)"}, {"smiles": "O=S(=O)(Nc1ccc(F)c(F)c1F)c1ccc(Cl)c2ncccc12", "inhibition": "63% (active)"}, {"smiles": "CN(C)c1cc[n+](Cc2c(Cl)cccc2Cl)cc1", "inhibition": "21.9% (inactive)"}, {"smiles": "CCC1CCc2sc(C(=O)N=c3sccn3C)cc2C1", "note": "(centres undefined)", "inhibition": "37.3% (inactive)"}, {"smiles": "CCOC(=O)c1nn(-c2ccccc2)c(=O)c2c(NC(=O)CCCCl)scc12", "inhibition": "61.2% (active)"}, {"smiles": "CN(Cc1ccc2nsnc2c1)Cc1nc(COc2ccccc2)no1", "inhibition": "65.2% (active)"}, {"smiles": "Fc1ccc(CN2CCC(Cc3ccc(-c4ccccc4)cc3)CC2)cc1C(F)(F)F", "inhibition": "59% (active)"}, {"smiles": "NC(=O)CSc1nccc2c(OCc3ccc(F)cc3)cccc12", "inhibition": "77.4% (active)"}, {"smiles": "CCOC(=O)c1ccc(NC(=O)CN2CCOC(C)C2)cc1", "note": "(centres undefined)", "inhibition": "92% (active)"}, {"smiles": "CCCc1cc(=O)[nH]c(-n2nc(C)cc2NC(=O)c2ccccc2[N+](=O)[O-])n1", "inhibition": "101% (active)"}, {"smiles": "Cc1ccc(NC(=O)NC(=O)CN(Cc2ccco2)C2CC2)cc1C", "inhibition": "-3.72% (inactive)"}, {"smiles": "S=c1nc[nH]c2c1nnn2Cc1ccc(Cl)cc1", "inhibition": "78.3% (active)"}, {"smiles": "CC(C)OC(=O)c1cn(-c2ccc(F)cc2)c(=O)c2ccccc12", "inhibition": "80.8% (active)"}, {"smiles": "CC(NC(=O)c1ccc2ncsc2c1)C1CC2CCC1C2", "note": "(centres undefined)", "inhibition": "5.4% (inactive)"}, {"smiles": "CCN(CC)CCN(C(=O)c1ccnn1CC)c1nc2c(C)c(Cl)ccc2s1", "inhibition": "38.3% (inactive)"}, {"smiles": "CNC(=S)NN=C(C)c1ccc(Cl)s1", "inhibition": "47.3% (inactive)"}, {"smiles": "COCc1ccc(C(=O)NC2C3CC4CC(C3)CC2C4)cc1", "note": "(centres undefined)", "inhibition": "75.8% (active)"}, {"smiles": "N#CC(=C(O)CC12CC3CC(CC(C3)C1)C2)c1nc2ccccc2s1", "inhibition": "21.6% (inactive)"}, {"smiles": "Cc1cccc2c(=O)n(CC(=O)NCCc3cccc(F)c3)cnc12", "inhibition": "25.4% (inactive)"}, {"smiles": "C=CCn1c(SCCCC)nc(O)cc1=O", "inhibition": "33.7% (inactive)"}, {"smiles": "O=[N+]([O-])c1ccc(NS(=O)(=O)c2ccc(Br)cc2)cc1", "inhibition": "58.1% (active)"}, {"smiles": "N#Cc1nc(COc2ccc(Br)cc2)oc1NCCCn1ccnc1", "inhibition": "62.4% (active)"}, {"smiles": "COCCCCC(=O)Nc1cc(C(F)(F)F)[nH]n1", "inhibition": "78% (active)"}, {"smiles": "CCCC(C)NC(=O)COc1ncnc2scc(-c3ccc(C)cc3)c12", "note": "(centres undefined)", "inhibition": "49.2% (inactive)"}, {"smiles": "O=C1NC(=O)C(Nc2ccc(I)cc2)S1", "note": "(centres undefined)", "inhibition": "27.9% (inactive)"}, {"smiles": "CCN(CC)c1ccc(-c2n[nH]c(=S)o2)cc1", "inhibition": "-4.83% (inactive)"}, {"smiles": "CCCC(=O)OCC(=O)Nc1ccc2ccccc2c1", "inhibition": "33.2% (inactive)"}, {"smiles": "CCCc1cc(=O)n2[nH]c(C)c(-c3ccccc3)c2n1", "inhibition": "78.8% (active) and -6.08% (inactive)"}, {"smiles": "CCC(CC)C(=O)Nc1cc(-c2cccs2)nn1-c1nc(C)c(C)c(=O)[nH]1", "inhibition": "-21.5% (inactive)"}, {"smiles": "CC(NC(=O)C1=NNC(=O)CC1)C12CC3CC(CC(C3)C1)C2", "note": "(centres undefined)", "inhibition": "68% (active)"}, {"smiles": "Nc1nc(-c2cc(F)ccc2F)cs1", "inhibition": "77.2% (active)"}, {"smiles": "Cc1cc(=O)[nH]c(-n2nc(C)cc2NC(=O)c2cc(C(F)(F)F)cc(C(F)(F)F)c2)n1", "inhibition": "98.3% (active)"}, {"smiles": "Clc1ccc(CSc2nnc3nc[nH]n23)c(Cl)c1", "inhibition": "90.4% (active)"}, {"smiles": "CCN(CC)S(=O)(=O)c1ccc(C(=O)Nc2nc(-c3ccccc3)cs2)cc1", "inhibition": "35.8% (inactive)"}, {"smiles": "CCc1ccc(NC(=O)COc2ccc(Br)cn2)cc1", "inhibition": "-1.65% (inactive)"}, {"smiles": "C=CCN(Cc1ccc(Cl)s1)C(=O)CSc1nnc(-c2ccc(C)cc2)o1", "inhibition": "21.2% (inactive)"}, {"smiles": "CC(C)(C)OC(=O)NNC(=O)C=Cc1ccco1", "inhibition": "-8.19% (inactive)"}, {"smiles": "O=C1OC(c2ccc(Cl)cc2)=NC1=Cc1ccc2c(c1)OCO2", "inhibition": "15.6% (inactive)"}, {"smiles": "O=C(CCc1ccccc1)N1CCN(c2ccc(O)cc2)CC1", "inhibition": "78.6% (active)"}, {"smiles": "CCC(C)(C)C1CCC(=NNc2ccc([N+](=O)[O-])cc2)CC1", "note": "(centres undefined)", "inhibition": "74.3% (active)"}, {"smiles": "Cc1nc2c(OCc3cc(Cl)cc(Cl)c3)cccn2c1N(C)Cc1cccs1", "inhibition": "82.7% (active)"}, {"smiles": "O=C(CCOc1ccccc1)NC12CC3CC(CC(C3)C1)C2", "inhibition": "87.8% (active)"}]}]}
